Shown are actives, neighbours in structure and some others; about 12% of the full set was active somewhere.
m-calpain inh = calpain II (pig) inhibition. purified calpain II, fluorogenic peptide substrate, 30 min. inhibition, % at 16 µM. 0.37% of 220,000 active;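 active = inhibition above about 50%, limit read from the data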
Lmaj promast = reduces viability of Leishmania major promastigotes. resazurin fluorescence viability. inhibition, % at 10 µM. 9% of 200,000 active. AID 1063; in the data active = inhibition above about 50%;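 note: promastigotes grown with compound for 44 hours at 28 °C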
Cl transport mod = modulates chloride dependent transport by human KCC2; Q9H2X9; KCC2 cells, thallium flux FluoZin-2 fluorescence; B-score of Tl+ flux slope (higher = more flux/activation; lower = inhibition) at 10 µM; 2.2% of 190,000 active; AID 1456;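 active = thallium flux slope and its plate-corrected score both differing from the plate sample mean at a set confidence after two filtering rounds, in either direction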;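 note: slope of fluorescence scaled to starting intensity during 10 to 20 s after thallium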
ROMK primary = modulates human ROMK potassium channel activity; P48048; Tet-inducible ROMK, thallium flux fluorescence; actives lie on both sides; B-score at 10 µM; 2% of 130,000 active; AID 1918;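 active = signal ratio slope over the read window, or its plate-corrected B-score, at least 3 SD from the plate mean, either direction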;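 note: B-score of the F/F0 ratio slope over 7 to 12 s after thallium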
Target sequence (P48048 whole entry, looked up): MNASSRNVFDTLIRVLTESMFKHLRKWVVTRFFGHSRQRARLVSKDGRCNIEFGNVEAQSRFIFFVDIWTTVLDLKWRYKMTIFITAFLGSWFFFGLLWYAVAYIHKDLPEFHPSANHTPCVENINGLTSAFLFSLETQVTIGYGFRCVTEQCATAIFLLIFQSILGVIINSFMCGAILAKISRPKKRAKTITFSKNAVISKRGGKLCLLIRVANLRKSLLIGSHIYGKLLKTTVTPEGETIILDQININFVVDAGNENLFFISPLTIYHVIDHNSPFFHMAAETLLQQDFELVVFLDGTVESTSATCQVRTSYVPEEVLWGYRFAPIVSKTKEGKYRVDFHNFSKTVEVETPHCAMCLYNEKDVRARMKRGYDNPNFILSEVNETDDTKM
WT yeast gro inh = growth inhibition of WT yeast, mitochondrial fusion screen | AID 1362 | inhibition, % at 10 µM | 2.1% of 190,000 active | mitochondrial fusion phenotypic screen, WT strain; in the data active = inhibition above about 58%; tested in S. cerevisiae
KCC2 secondary = KCC2 (human) modulation, secondary assay | HEK293-KCC2, thallium flux, FluoZin2 fluorescence; active compounds read high | normalised thallium flux (F/F0 slope) at 10 µM | 15% of 3,700 active | shares compounds with Cl transport mod;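 active = thallium flux slope above the same plate's solvent-only control mean plus 3 SD; inconclusive = the two replicate wells disagree; inactive = no significant difference from solvent-only control wells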
KCC2 bumet counter = bumetanide-insensitive thallium flux in KCC2 cells with ouabain, counter-screen | shares compounds with Cl transport mod | HEK293-KCC2 + bumetanide/ouabain, thallium flux FluoZin2; active compounds read high | normalized thallium flux at 10 µM | 49% of 3,700 active | AID 1714;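 active = thallium entry rate above the same plate's blocked-transporter control wells by more than 3 SD; inconclusive = the two repeat wells disagree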;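 note: raw slope of fluorescence over initial fluorescence between 10 and 20 s after thallium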
KCC2 secondary2 = KCC2 (human) modulation, second secondary assay; shares compounds with Cl transport mod; HEK293-KCC2, thallium flux FluoZin2 fluorescence; actives lie on both sides; F/F0 rise rate, 10–20 s post-thallium; normalized thallium flux at 10 µM; 23% of 3,700 active; AID 1715;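 active = thallium flux slope more than 3 SD above or below the plate's solvent-only control mean, mostly below; inconclusive = the two repeat wells disagreed; inactive = no significant shift from solvent-only controls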;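 note: raw slope with 0.1% DMSO as baseline and bumetanide as block control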
HEK293 Tl flux = parental HEK flux effect, counter-screen; HEK293 parental cells, thallium flux FluoZin2, ouabain; baseline-ratio fluorescence slope, 10–20 s after thallium; thallium flux rate (normalised fluorescence) at 10 µM; 46% of 3,700 active; shares compounds with Cl transport mod;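 active = thallium flux rate significantly above the same plate's solvent-only control wells, beyond their mean plus 3 SD; inconclusive = the two replicate wells gave conflicting results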
KCC2 ouabain = KCC2 (human) modulation, ouabain retest; raw Tl+ flux slope (below DMSO = inhibition, above = activation) at 10 µM; HEK293-KCC2, thallium flux FluoZin2 fluorescence; bidirectional: low = inhibitor, high = activator; 48% of 3,700 active; shares compounds with Cl transport mod;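 active = thallium flux slope beyond 3 SD from same-plate DMSO control mean in most replicates, usually higher, sometimes lower; inconclusive = repeat tests gave conflicting results; inactive = no significant difference from controls in most replicates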;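 note: slope of initial-normalized fluorescence between seconds 10 and 20 after thallium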
HEK293 Tl flux2 = acts in parental HEK cells, second KCC2 counter-screen. shares compounds with Cl transport mod. HEK293 parental, thallium flux FluoZin-2 fluorescence slope. thallium flux slope at 10 µM. 33% of 3,700 active;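 active = thallium flux slope above the same plate's solvent-control mean plus 3 SD in both duplicate wells; inconclusive = duplicate wells that disagreed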;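 note: run without ouabain in cells lacking the KCC2 cotransporter; slope of fluorescence scaled to its starting value between 10 and 20 s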
* marks the source's active call; other numbers are inactive results; u = inconclusive; x = no result given.

SMILES | m-calpain inh | Lmaj promast | Cl transport mod | ROMK primary | WT yeast gro inh | KCC2 secondary | KCC2 bumet counter | KCC2 secondary2 | HEK293 Tl flux | KCC2 ouabain | HEK293 Tl flux2
C=CCSc1ncnc2sc(C)c(C)c12 | 32 | 54* | 4.8* | x | 7 | 0.011 | 0.023* | 0.034 | 0.013* | 0.025 | 0.013*
O=[N+]([O-])c1ccc(NC(=S)NCCc2ccc(Cl)cc2)cc1 | 68* | 91* | -5* | x | 83* | 0.017 | 0.0031 | 0.026* | u | 0.014 | 0.0099
O=C(CSc1n[nH]c(=O)n1-c1cccnc1)N1CCOCC1 | 6 | x | -0.44 | x | x | x | x | x | x | x | x
O=c1c2ccccc2nc(SCc2nnc(-c3ccccc3Br)o2)n1-c1ccccc1 | -35 | 23 | -0.06 | x | 1 | x | x | x | x | x | x
COc1ccc(-c2c(C)n([O-])c3c([n+]2=O)CCCCC3)cc1OC | -24 | -7 | -0.24 | -0.15 | -7 | x | x | x | x | x | x
CCOC(=O)/C(C)=N/NC(=O)c1ccc([N+](=O)[O-])cc1 | 9 | -8 | 23* | -0.5 | -2 | 0.0094* | 0.032* | 0.038* | 0.034* | 0.039* | 0.025*
CCOC(=O)N1CCN(C(=S)NC(=O)c2c(-c3c(Cl)cccc3Cl)noc2C)CC1 | 29 | 15 | 11* | -1.7 | 28 | u | 0.033* | u | 0.018* | 0.032* | 0.019*
Cc1ccnc(NC(=S)NC(=O)c2ccco2)c1 | -16 | -2 | 7.5* | x | 22 | 0.015* | 0.057* | 0.033 | 0.02* | 0.046* | 0.013*
O=S1(=O)CCN(Cc2ccccn2)CC1 | -12 | x | x | x | x | x | x | x | x | x | x
CC(C)Cn1nc(C(=O)OCC(=O)NCC(F)(F)F)c2ccccc2c1=O | 22 | 1 | -1.1 | x | 5 | x | x | x | x | x | x
CCN(CC(=O)NCCc1ccccc1)S(=O)(=O)c1ccc(Br)cc1 | 39 | 5 | x | x | -2 | x | x | x | x | x | x
NNC(=O)c1ccc2ccccc2n1 | -33 | -6 | 26* | 1.1 | -1 | 0.0072 | 0.056* | 0.042* | 0.038* | 0.047* | 0.023*
CCCCOc1nc2ccccc2nc1C(C#N)C(=O)NC1CCCCC1 (configuration not stated) | -27 | -1 | 0.27 | 0.58 | 15 | x | x | x | x | x | x
Cc1ccc(-c2cc(C(=O)Nc3ccc(S(=O)(=O)Nc4cc(C)on4)cc3)c3ccccc3n2)c(C)c1 | -30 | -6 | -1.2 | 1.9 | -14 | x | x | x | x | x | x
O=C(NNC(=S)Nc1ccc(Br)cc1)c1ccc(N2CCOCC2)c([N+](=O)[O-])c1 | -46 | -7 | -3.8* | 0.93 | -6 | 0.0093 | 0.0062 | 0.031 | u | 0.016* | 0.011
Cc1ccc(-c2cccc(C3CC=CC4C3C(=O)N(Cc3ccccc3)C4c3ccc(C(F)(F)F)cc3)c2)cc1 (configuration not stated) | -39 | x | 0.97 | x | x | x | x | x | x | x | x
Cc1cc(NS(=O)(=O)c2ccc(NC(=S)NC(=O)c3ccncc3)cc2)no1 | 11 | x | 0.88 | x | x | x | x | x | x | x | x
c1coc(CNc2nc3nonc3nc2NCc2ccco2)c1 | -20 | 3 | x | x | 8 | u | 0.0049 | 0.028* | 0.0073 | 0.019 | 0.011
O=C1OCCC1Sc1ncnc2sc3c(c12)CCC3 (configuration not stated) | 6 | -1 | 3.3* | 0.009 | 46 | 0.0055 | 0.024* | u | 0.018* | u | 0.018*
CCOc1ccccc1NC(=O)C(=O)/C=C(\O)c1cc(OC)ccc1OC | -45 | 44 | 5.8* | -0.018 | -8 | 0.006 | 0.026* | 0.036 | 0.022* | 0.029* | 0.014*
Cc1cccc(Nc2nnc(SCC(=O)Nc3ncc(C(F)(F)F)cc3Cl)s2)c1C | -1 | -4 | -3.6* | x | 13 | 0.0059 | 0.0052 | 0.024* | 0.0067 | u | 0.01
COc1ccc(-n2cnnc2SCC(=O)Nc2cc(C)on2)cc1 | -12 | -3 | 1 | 0.22 | -7 | x | x | x | x | x | x
CCN(Cc1ccccc1)C(=O)Cn1c(=O)n(CC(=O)NCc2ccco2)c(=O)c2sccc21 | 3 | -6 | 0.46 | x | -8 | x | x | x | x | x | x
CN1c2ccccc2C(C)(C)[C@]12C=Cc1cc(O)ccc1O2 | 11 | 99* | -3.4* | -1.8 | 26 | 0.0075 | u | 0.033 | 0.007 | 0.016* | 0.011
CN(C)c1ccc(-c2noc(C3CCN(S(=O)(=O)c4ccc(C(=O)O)cc4)CC3)n2)cc1 | x | 0 | x | 1.2 | x | x | x | x | x | x | x
SMILES | m-calpain inh | Lmaj promast | Cl transport mod | ROMK primary | WT yeast gro inh | KCC2 secondary | KCC2 bumet counter | KCC2 secondary2 | HEK293 Tl flux | KCC2 ouabain | HEK293 Tl flux2
COc1ccc(C(=O)Nc2cc(OC)c(Cl)cc2OC)cc1 | 16 | 3 | -4.5* | -0.32 | 3 | 0.0098 | 0.0086* | 0.033 | 0.015* | 0.021 | 0.011
CC1(C)CN=c2s/c(=C\c3ccc(Cl)cc3)c(=O)n2C1 | -36 | 5 | 0.35 | -0.98 | 29 | x | x | x | x | x | x
Cc1ncc(CN2CCN(CCC(C)C)C(CCO)C2)s1 (configuration not stated) | -14 | 29 | 1.1 | 0.083 | -8 | x | x | x | x | x | x
Cc1ccc2sc(NNC(=O)C3COc4ccccc4O3)nc2c1C (configuration not stated) | 2 | 45 | 6.5* | -1.4 | 67* | 0.008 | 0.042* | 0.032 | 0.017* | u | 0.012*
Cc1ccc(S(=O)(=O)N2CCOCC2)cc1NC(=O)COC(=O)C1COc2ccccc2O1 (configuration not stated) | 20 | -2 | -0.047 | -0.11 | 2 | x | x | x | x | x | x
Cc1ccc(S(=O)(=O)N2CCOCC2)cc1NC(=O)CN1CCC(Cc2ccccc2)CC1 | 13 | 23 | -1.7 | -1.7 | 19 | x | x | x | x | x | x
Cc1nc(N2CCN(Cc3ccccc3)CC2)nc2c1C(=O)CCC2 | 29 | 1 | -2.9* | 1.2 | 14 | 0.0065 | 0.0042 | u | 0.0069 | 0.015* | 0.0095
Cc1ccccc1Oc1nc(-c2ccccn2)nc2ccccc12 | -11 | x | -1.1 | x | x | x | x | x | x | x | x
COc1ccc(-c2nn(C)c(=O)c3ccccc23)cc1NS(C)(=O)=O | -20 | 6 | x | 0.78 | 3 | 0.0078 | 0.0057 | 0.03 | 0.0065 | 0.019 | 0.0093
Cc1ccc(OCCN2CCN(C(=O)CCC(=O)Nc3nnc(CC(C)C)s3)CC2)cc1 | 8 | x | -0.7 | x | x | x | x | x | x | x | x

Screens deposited in PubChem BioAssay by several laboratories.
